Measurements from PubChem BioAssay (NCATS).
Inconclusive results are not listed. A call without a number means that no potency is given here. Activity calls are given as the source filed them. Calls follow the shape of the dose curve; as a rule, active = well fitted inhibition curve with a large enough effect; inconclusive = small, poorly fitted or top-dose-only effect; inactive = no such curve, though single readings can be large or run the other way.

Assay: NS1 protein of Zika virus - qHTS assay to identify small molecule inhibitors in human HEK 293 cells (AID 1347053); also: nearly all actives have a fitted effect of over 55% in size
Conditions: HEK293 ZIKV MR766 infection, NS1 TR-FRET, 24 h; series mostly up to 46.1 µM
How it was run: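 Read-out is a two-antibody TR-FRET for ZIKV NS1, normalized between uninfected cells and infected cells. Compound added 1 h before MR766 infection at MOI 0.5; human HEK 293 cells incubated 24 h, 37 C.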
Potency is read from the fitted curve at half-maximal effect.

Question: For O=C(O)c1ccccc1C(=O)Nc1ccc(-c2ccccc2)cc1, which Potency is on record?
Answer: inactive

Question: For CCc1ccc(C=C2SC(=S)NC2=O)cc1, which Potency is on record?
Answer: inactive

Question: For CC=CC(=O)N(CC)c1ccccc1C, which Potency is on record?
Answer: inactive

Question: For Cc1cnc(C(=O)O)c[n+]1[O-], which Potency is on record?
Answer: inactive

Question: For C[C@]12CC[C@@H]3c4ccc(O)cc4CC[C@H]3[C@H]1C[C@@H](O)[C@H]2O, which Potency is on record?
Answer: inactive

Question: With O=c1ccn([C@@H]2O[C@H](CO)[C@H](O)[C@H]2O)c(=O)[nH]1 as the compound, how does the Potency read?
Answer: inactive

Question: For COc1cc2c(cc1OC)CN(CCc1ccc(NC(=O)c3cc(OC)c(OC)cc3NC(=O)c3cnc4ccccc4c3)cc1)CC2, which Potency is on record?
Answer: inactive

Question: With O=C1C[C@@H](c2ccc(O)cc2)Oc2cc(O)cc(O)c21 as the compound, how does the Potency read?
Answer: inactive

Question: For NS(=O)(=O)c1cccc2c1C(=O)c1cccc(O)c1C2=O, which Potency is on record?
Answer: 3.32 µM (active)

Question: Which Potency does the source give for C[C@]12CC[C@@H]3c4ccc(O)cc4C[C@@H](CCCCCCCCCS(=O)CCCC(F)(F)C(F)(F)F)[C@H]3[C@H]1CC[C@H]2O (stereo partly specified) here?
Answer: inactive

Question: For N#CC(=C(N)Sc1ccccc1N)C(C#N)=C(N)Sc1ccccc1N, which Potency is on record?
Answer: inactive

Question: With CC(C)(C(=O)NCC(F)(F)C(F)(F)F)C(=O)N[C@@H]1C(=O)Nc2ccccc2-c2ccccc21 as the compound, how does the Potency read?
Answer: inactive

Question: For CCCCCCCCCCCC1=C(O)C(=O)C=C(O)C1=O, which Potency is on record?
Answer: inactive

Question: Which Potency does the source give for C=C1C(=O)OC(CCCCCCCC)C1C(=O)O (stereo unspecified) here?
Answer: inactive

Question: With CCc1ccc(OCc2ccccc2C(=O)Nc2ccc3nc(C)cc(N)c3c2)cc1 as the compound, how does the Potency read?
Answer: 2.96 µM (active)

Question: With C[C@H]1[C@H](NC(=O)C(=NOC(C)(C)C(=O)O)c2csc(N)n2)C(=O)N1S(=O)(=O)O as the compound, how does the Potency read?
Answer: inactive

Question: With CC(=O)OC1C(C)OC(Oc2c(-c3ccc(O)cc3)oc3cc(O)cc(O)c3c2=O)C(O)C1OC(C)=O (stereo unspecified) as the compound, how does the Potency read?
Answer: inactive

Question: Which Potency does the source give for Cc1c[nH]c(C=C2C(=O)Nc3ccccc32)c1CCC(=O)O here?
Answer: inactive

Question: For CC1(C)CCC[C@@]2(C)[C@@H]1CC[C@@]1(C)OC(=O)C[C@H]21, which Potency is on record?
Answer: inactive

Question: Which Potency does the source give for COc1ccc2cccc(CCNC(C)=O)c2c1 here?
Answer: inactive

Question: Which Potency does the source give for O=C(O)c1ccc(-c2c[nH]c3ncc(-c4ccccc4)cc23)cc1C1CCCC1 here?
Answer: inactive

Question: For O=C(OCC#CCSc1nnc(-c2cccc3ccccc23)o1)c1cc2ccccc2s1, which Potency is on record?
Answer: inactive

Question: For CN(C)Cc1cccc(N=C(c2ccccc2)c2c(O)[nH]c3cc(C(=O)N(C)C)ccc23)c1, which Potency is on record?
Answer: inactive

Question: With O=C1c2ccccc2-[n+]2ccc3c([nH]c4ccccc43)c21 as the compound, how does the Potency read?
Answer: 1.05 µM (active)

Question: For Cc1ccc(C(=O)Nc2cccc(C(F)(F)F)c2)cc1Nc1nc(-c2cccnc2)nc2c1cnn2C, which Potency is on record?
Answer: 14.8 µM (active)

Question: With Cc1ccccc1C(C(=O)NC1CCCCC1)N(C(=O)Cn1ccnc1C)c1cccc(F)c1 (stereo unspecified) as the compound, how does the Potency read?
Answer: inactive

Question: With COc1ccc(-n2c(C)c([N+](=O)[O-])c3ccc(O)cc32)cc1 as the compound, how does the Potency read?
Answer: inactive

Question: Which Potency does the source give for CO[C@H]1C=CO[C@@]2(C)Oc3c(C)c(O)c4c(O)c(c5c(c4c3C2=O)NC2(CCN(CC(C)C)CC2)N=5)=NC(=O)C(C)=CC=C[C@H](C)[C@H](O)[C@@H](C)[C@@H](O)[C@@H](C)[C@H](OC(C)=O)[C@H]1C here?
Answer: inactive

Question: For CCOC(=O)O[C@]1(C(=O)OCCl)CC[C@@H]2[C@H]3CCC4=CC(=O)C=C[C@]4(C)[C@@H]3[C@@H](O)C[C@@]21C, which Potency is on record?
Answer: inactive

Question: For O=C(O)[C@H]1O[C@H](Oc2cc3oc(-c4ccccc4)cc(=O)c3c(O)c2O)[C@H](O)[C@@H](O)[C@H]1O, which Potency is on record?
Answer: inactive

Question: For NC1CCC(Nc2nc(Nc3ccc(C(=O)N4CCCCC4)cc3)c3ncn(-c4cccc(F)c4)c3n2)CC1 (stereo unspecified), which Potency is on record?
Answer: inactive

Question: Which Potency does the source give for O=C1NC(=O)C(=Cc2ccc3c(c2)OC(F)(F)O3)S1 here?
Answer: inactive

Question: For CC#CCn1c(N2CCC[C@@H](N)C2)nc2c1c(=O)n(Cc1nc(C)c3ccccc3n1)c(=O)n2C, which Potency is on record?
Answer: inactive

Question: Which Potency does the source give for COc1ccc(-c2coc3cc(O)cc(O)c3c2=O)cc1 here?
Answer: inactive

Question: For O=C(O)c1cc(O)c2c(c1)C(=O)c1cccc(O)c1C2=O, which Potency is on record?
Answer: inactive

Question: For C=C1C(=O)[C@@]23C(CC[C@@H]1[C@H]2O)[C@@]12CO[C@]3(O)[C@@H](O)[C@@H]1C(C)(C)CC[C@@H]2O (stereo partly specified), which Potency is on record?
Answer: 9.35 µM (active)
